About 18,000 (4.4%) of roughly 410,000 compounds were called active. Roughly 7% stayed inconclusive and do not appear here. The sample holds actives, similar compounds and a random draw of the others, so the mix is not that of the screen. A number with no mark means an inactive call. Rule as the data show it: active = activity change below about -60%; inconclusive = no clear call, values can overlap the other calls; inactive = above about -39%.
Experiment: qHTS Assay for inhibitors of the human cytomegalovirus (HCMV)
Conditions: HFF cells, HCMV-luciferase reporter, 72 h; at 57.5 µM; hits give low values
From the text: NCGC Assay Overview: Infection with human cytomegalovirus (HCMV) continues to pose significant threats for pregnant women and immunocompromised hosts. HCMV causes serious morbidity and mortality in transplant recipients, and congenital HCMV is the leading infectious cause of mental retardation and deafness in children. In the 1990s, the annual costs associated with the disease burden of congenital CMV were estimated at around $2 billion. A HCMV vaccine is not available yet and HCMV therapies result in intolerable side effects and emergence of drug resistant viruses. […] Towards this goal we have developed and characterized a luciferase HCMV reporter that was initially used in 96 well plates and then optimized to 1536-well plates for utilization in screening of the MLSMR collection, the NGCG diversity collection and the NCGC Pharmaceutical Collection of approved and investigational drugs.
NCGC Assay Protocol Summary:
This is a cell-based assay for HCMV inhibition in HFFs cells. The screening used 2 compound doses and the HCMV-luciferase at MOI of 1 PFU/cell. Cells were treated and infected with HCMV. At 72 h post infection cell lysates were collected and luciferase activity was determined using the Glomax-Multi + Detection System (Promega, Madison, WI). Data were normalized to the controls for basal activity (buffer only) and known HCMV inhibitors Salinmoycin.
1536-well assay protocol for the assay:
(1) Add 3 ul CMV/HFF cell culture. 1000 cells/well in DMEM nirmal media.
(2) Incubate 16 hr at 37C.
(3) Add 23 nl control compound, 10uM of Salinomycin.
(4) Add 23 nl compounds in DMSO solution.
(5) Add 3 ul CMV suspension. Final 1 puf/ul, Virus stock 2000pfu/ul
(6) Incubate 72 hrs at 37C.
(7) Add 4 ul OneGlo Luc Reagent.
(8) Incubate 5 min at room temperature.
% is scaled to controls: 0 for no effect and ±100 for the full control effect.

| Structure (SMILES) | activity change, negative = inhibition |
| --- | --- |
| Cc1ccc(C(=O)NNC(=O)OC(C)(C)C)c(Cl)c1 | -10.9% |
| CCS(=O)(=O)N1CCC(n2c(C)nc3cccnc32)CC1 | -0.684% |
| CCc1cccc(NC(=O)c2cnc(N3CCOCC3)c3ccccc23)c1 | 10.1% |
| Cc1ccc(NC(=O)Cn2c(=O)n(-c3ccccc3)c(=O)c3c4c(sc32)CCCC4)cc1 | 2.61% |
| CCCNC(=O)c1ccc2c(c1)ncn2-c1ccc(C)cc1C | -6.25% |
| Oc1ccccc1-c1cc(-c2ccc(Cl)cc2)n[nH]1 | -20.6% |
| C/C(=N\NS(=O)(=O)c1ccc(Cl)cc1)c1ccc(NC(=O)c2ccco2)cc1 | -65.3% (active) |
| COc1cc2c(cc1OC)C(/C=C/c1ccco1)=NCC2 | -61.3% (active) |
| O=C(Nc1c(Br)cc2c(c1Br)Cc1cc([N+](=O)[O-])ccc1-2)C(Cl)Cl | -31.6% |
| O=C(c1c(F)cccc1F)N1CCN(c2ncc(Br)cn2)CC1 | 2.5% |
| CCOc1ccc(N(C)S(=O)(=O)c2cc(-c3cnc(C)o3)ccc2OC)cc1 | -20.5% |
| CCCn1nnnc1NCc1ccc(OC)cc1 | -30.2% |
| O=C(Nc1ccc(S(=O)(=O)NCC2CCCO2)cc1)c1ccc(F)cc1 (stereo unspecified) | -71.5% (active) |
| O=C(c1cccc(F)c1)N1CCN(c2ccc([N+](=O)[O-])c(N3CCCCC3)c2)CC1 | -60.2% (active) |
| CCCCSc1ncnc2c1sc1nc(N3CCOCC3)c3c(c12)CCCC3 | 1.23% |
| CC1=C(C(=O)OCC(C)C)C(c2ccc(OCc3ccccc3)cc2)N2C(=O)CCSC2=N1 (stereo unspecified) | 14.9% |
| C/C(=N\NC(=O)CNc1cccc2ccccc12)c1ccc(Br)s1 | 21.2% |
| COc1ccc(CCNC(=O)CCCCn2c(=O)c3ccccc3n(Cc3ccccc3)c2=O)cc1OC | -9.1% |
| CCc1nc2c(OCCOc3ccccc3)cccn2c1N(C)C(=O)c1ccccc1F | -30.7% |
| CN1CCN(Cc2c(O)ccc3c2oc(=O)c2ccccc23)CC1 | -78.7% (active) |
| O=C(CCc1c[nH]c2ccccc12)NCCOc1ccccc1 | -2.62% |
| Cc1cn(C2C=CC(CO)O2)c(=O)[nH]c1=O (stereo unspecified) | -30.1% |
| CCOC(=O)c1c(NC(=O)CSc2nnc(CNc3ccc(C)cc3C)o2)sc(C)c1C | 3.08% |

| Structure (SMILES) | activity change, negative = inhibition |
| --- | --- |
| COC(=O)c1ccccc1NC(=O)c1cncc(Br)c1 | -30.4% |
| Cc1ccc2nc(CN3CCN(S(=O)(=O)c4ccc(C)c(C)c4)CC3)oc2c1 | 1.05% |
| COc1ccc(N(Cc2ccc(N(C)C)cc2)C(=O)c2ccc(S(C)(=O)=O)cc2)cc1 | 6.32% |
| Cc1ccc(CCNC(=O)c2ccc3c(c2)nc2n3CCC(C)C2)cc1 (stereo unspecified) | 14.9% |
| CCCCNC(=O)c1ccc2c(c1)NC(=O)C(C(C)C)N2 (stereo unspecified) | 7.34% |
| C/C(N)=C(/C#N)C(=O)COC(=O)C1=NN(c2ccccc2)C(=O)CC1 | 36.4% |
| COc1cc2[nH]c(=S)n(Cc3ccc(C)o3)c(=O)c2cc1OC | -9.57% |
| COc1ccc(Nc2cc(Sc3ccc(OC)cc3)ncn2)cc1 | -88.8% (active) |
| Cc1c(C(=O)N(C)C)sc2c1c(=O)n(-c1ccc(F)cc1)c(=O)n2CC(=O)N(C)c1ccccc1 | 7.53% |
| Cc1ccc(C)c(CNC(=O)c2cc3ccccn3n2)c1 | 7.66% |
| Cc1cc(Br)ccc1NC(=S)NC1CCCC1 | -24.2% |
| Cn1c(=O)c2sccc2n2c(CCC(=O)NCc3ccccc3Cl)nnc12 | 9.44% |
| O=[N+]([O-])c1cc([N+](=O)[O-])c2cccnc2c1O | -19.7% |
| O=C(COC(=O)c1cncc(Br)c1)Nc1ccc(S(=O)(=O)N2CCOCC2)cc1 | -8.88% |
| CCOc1cccc2sc(N3CCN(C(=O)C4CC4)CC3)nc12 | -12.2% |
| O=C(Nc1c(-c2ccc(F)cc2)nc2ccccn12)c1cccc(F)c1 | -69.4% (active) |
| COc1cccc(C(=O)NCc2ccc3c(c2)CCN3C(=O)c2ccncc2)c1 | 8.47% |
| COc1ccc(-n2c(=O)c3sc4ccccc4c3n(CC(=O)Nc3cccc(C)c3)c2=O)cc1 | 11.4% |
| Cc1scc(C(=O)NNC(=S)NCC(C)C)c1C | -1.28% |
| CCC1OC(c2ccc([N+](=O)[O-])cc2)=Nc2ccccc21 (stereo unspecified) | 13.9% |
| Cc1ccc(OCC(=O)Nc2ccc(Cl)c(-c3nc4ccccc4[nH]3)c2)cc1C | -26.2% |
| COc1ccc(/C=C/c2nc(C#N)c(NCc3ccc(F)cc3)o2)cc1OC | 9.25% |
| Cc1cccc(CC(=O)N2CC(=O)Nc3ccc(F)cc3C2c2ccccc2)c1 (stereo unspecified) | 12% |

From PubChem BioAssay AID1259415 (National Center for Advancing Translational Sciences (NCATS), 2018)
